Bioassay records (PubChem BioAssay)
D1 agonist: Allosteric Agonists of the Human D1 Dopamine Receptor: qHTS; D(1A) dopamine receptor (Homo sapiens), P21728; HEK293 T-REx D1 cells, calcium flux, agonist mode; activation, % at 2 µM; actives 1% (n = 360,000); AID 504660, 2011; in the data active means activation above about 30%; further: 0% is about no effect
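Tetracycline-induced HEK293 TREx D1 cells, force-coupled to calcium signalling, were dye-loaded with a no-wash calcium kit. Compound was pin-added after a 10 s baseline. Fluorescence was read kinetically at 1 cycle/s for 180 s, with calcium rises flagged as agonism.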
DRD3 agonist: qHTS of D3 Dopamine Receptor Agonist: qHTS; actives 0.58% (n = 410,000); D(3) dopamine receptor (Homo sapiens), P35462; max activation, %; D3R DiscoveRx beta-arrestin cells, luminescence, 90 min; AID 652048, 2013; in the data active means max activation above about 30%; further: 0% is about no effect
Target sequence (P35462 whole entry, looked up): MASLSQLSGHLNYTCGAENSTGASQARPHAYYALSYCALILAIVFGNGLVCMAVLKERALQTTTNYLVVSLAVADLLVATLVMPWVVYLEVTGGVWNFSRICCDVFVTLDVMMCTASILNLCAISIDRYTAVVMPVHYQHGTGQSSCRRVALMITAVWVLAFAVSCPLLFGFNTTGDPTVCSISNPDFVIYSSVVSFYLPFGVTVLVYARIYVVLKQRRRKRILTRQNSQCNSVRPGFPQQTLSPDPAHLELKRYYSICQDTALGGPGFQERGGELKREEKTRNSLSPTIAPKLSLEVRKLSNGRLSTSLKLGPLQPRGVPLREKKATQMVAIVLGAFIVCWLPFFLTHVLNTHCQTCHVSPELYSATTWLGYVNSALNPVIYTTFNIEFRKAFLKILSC
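Cells at 1500/well, incubated overnight, then treated with pinned compounds (dopamine as control) for 90 min at 37 degrees C. DiscoveRx reagent added for 30 - 60 minutes at room temperature; luminescence read.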
D3 antag: qHTS of D3 Dopamine Receptor Antagonist: qHTS. D(3) dopamine receptor (Homo sapiens), P35462. D3R cells, DiscoveRx beta-arrestin luminescence, antagonist mode; active compounds read low. max response, negative = inhibition, %. actives 2.5% (n = 360,000). AID 652054, 2013; in the data active means max response below about -50%; inconclusive means no clear call, values can overlap the other calls; further: on the % scale 0 is the no-effect control and ±100 the full control effect
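Cells expressing the human receptor were seeded at 1500 cells/well, incubated overnight at 37 degrees C in 5% CO2, then exposed to library compounds with dopamine controls for 90 minutes at 37 degrees C before luminescent detection.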
D1 antagonist: Antagonist of Human D 1 Dopamine Receptor: qHTS; HEK293 TREx D1 cells, calcium flux, dopamine EC80; active compounds read low; activity change, negative = inhibition, % at 10 µM; actives 3.2% (n = 360,000); AID 504652, 2011; in the data active means activity change below about -30%; further: on the % scale 0 is the no-effect control and ±100 the full control effect
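Antagonism measured as reduced calcium response to an EC80 dopamine addition following 180 s compound pre-read; cells were inducible HEK293 Trex D1 plated overnight at 30 C, read kinetically at 1 cycle/sec.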
D1 PAM: Potentiators of Human D1 Dopamine Receptor: qHTS. D(1A) dopamine receptor (Homo sapiens), P21728. HEK293 TREx D1 cells, calcium flux, dopamine EC20 potentiation. potentiation, % at 10 µM. actives 0.036% (n = 360,000); in the data active means potentiation above about 30%; further: 0% is about no effect
ERG-DNA inh: qHTS for Small Molecule Inhibitors of the ERG Ets/DNA interaction | Transcriptional regulator ERG (Homo sapiens), P11308 | fluorescence polarization, His-ERG Ets domain / labelled DNA | Potency, µM (doses to about 76.9 µM), for inactives: top-dose FP activity, negative = inhibition, usual class: inhibitors | actives 0.028% (n = 370,000) | AID 624246, 2012; active means well fitted inhibition curve with a large enough effect in the polarisation, with a control signal flat; inconclusive means small, poorly fitted or top-dose-only effect, or effect the other way, or a change in a side signal; inactive means no such curve, though single readings can be large or run the other way; the % refers to the polarisation;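 further: polarization taken with two DNA probes labelled with fluorescein and Texas red; potency means the concentration at half of the fitted maximal effect; % of control where 0% means no effect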
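His-tagged ERG Ets domain (1 uM in the protein solution; 300mM KCl, 50mM Tris-HCl, 1mM EDTA, 1mM DTT, pH 7.5) received compound, then a probe mix of 5 nM fluorescein-DNA and 100nM Texas-615-DNA. Fluorescence polarization was read for both dyes.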
* marks the source's active call; other numbers are inactive results; u = inconclusive; x = no result shown. Compounds with a hit are over-represented: about 6.1% of the library has one in this group of screens.

SMILES | D1 agonist | DRD3 agonist | D3 antag | D1 antagonist | D1 PAM | ERG-DNA inh
O=C(c1ccc2c(c1)OCO2)C1CCCN(C2CCN(CCc3ccccc3)CC2)C1 (stereo unspecified) | 16 | -26 | -84* | -32* | -5 | -4%
COc1ccccc1N1CCN(CC(O)COc2c(OC)cccc2OC)CC1 (stereo unspecified) | 2 | -7 | -99* | -19 | -9 | -13%
CCNC(=S)N(CCc1c(C)[nH]c2ccc(Cl)cc12)Cc1cccnc1 | 6 | 5 | 18 | -43* | -6 | 6%
Fc1ccccc1CSc1nc2ncc(Br)cc2[nH]1 | 1 | -1 | 0 | -20 | -3 | 4%
COC(=O)NC1c2ccccc2Oc2ccc(C)cc21 (stereo unspecified) | 19 | -3 | 9 | 6 | 0 | -3%
COC(=O)C=CC(=NNc1ccccc1)c1ccccc1 | x | 10 | 4 | x | x | 2%
COc1ccc(/C=C/c2ccc3cccc(O)c3n2)cc1Br | 9 | -15 | u | 11 | -2 | 7%
COc1ccc(NC(=S)N2CCC(C(=O)c3ccc(F)cc3)CC2)cc1 | x | -5 | -5 | x | x | 6%
COc1ccc(C)cc1NC(=O)c1cc(S(=O)(=O)N2CCC(C)CC2)cn1C | 3 | -4 | x | 12 | 4 | -1%
C=CCn1ccc2c([N+](=O)[O-])cccc2c1=O | 5 | -11 | -10 | -3 | -2 | 11%
CC(C)CCNc1ncnc2c1nnn2Cc1ccccc1 | 2 | -3 | 14 | 6 | 5 | -5%
CCOC(=O)c1c(C=O)c(C)n(Cc2ccccc2Cl)c1C | 6 | -1 | -19 | -7 | -10 | 6%
Cc1cccc(C(=O)O[C@@H]2[C@H](Cc3ccccc3)NS(=O)(=O)[C@H]3C[C@@H]4C=C[C@]23O4)c1 | 2 | 52* | -6 | -22 | 1 | -9%
O=S(=O)(c1ccccc1)c1nc(-c2ccc(Cl)cc2Cl)oc1N1CCCCCC1 | 0 | 61* | x | 2 | 6 | -3%
CCN(Cc1ccccc1)S(=O)(=O)c1ccc(C(=O)N(CCCN(C)C)c2nc3c(F)cccc3s2)cc1 | 5 | -2 | -7 | 10 | 3 | -1%
Cc1cccc(-n2c(=O)c3c(c4cc(C)ccc4n3C)n(CC(=O)Nc3ccccc3C(F)(F)F)c2=O)c1 | 1 | 6 | x | -10 | 0 | 0%
Cc1ccc(Nc2sc(C(=O)c3ccc(F)cc3)c(N)c2S(=O)(=O)c2ccc(C)cc2)cc1 | 79* | -4 | x | -30* | -2 | 3%
O=C(Nc1ccccc1)OCC1CCCN2CCCCC12 (stereo unspecified) | 7 | -14 | -53* | -15 | -2 | 0%
COc1ccc(/C=N/Nc2cc(C)nc(-n3nc(C)cc3C)n2)cc1 | 3 | -3 | -2 | 11 | -5 | -9%
CC(=O)NS(=O)(=O)c1ccc(Nc2ccc([N+](=O)[O-])c3nonc23)cc1 | 1 | -25 | -54* | 10 | -3 | 33%
O=C1c2ccccc2C(=O)N1CC#CCN1CCN(C(c2ccccc2)c2ccccc2)CC1 | 0 | -18 | -88* | 23 | 3 | -2%
Cc1ccccc1OCCNCC(C)O (stereo unspecified) | 0 | -12 | -57* | -14 | -7 | 2%
O=C(Nc1ccccn1)c1ccc2c(=O)n3c(nc2c1)CCCCC3 | 1 | -13 | -28 | -3 | -2 | -10%
O=C(NC1CCN(Cc2ccccc2)CC1)c1ccc2c(c1)OCCCO2 | 3 | -25 | -57* | -3 | -3 | -5%
CCc1ccc(S(=O)(=O)Nc2cc3c(cc2C)n(C)c(=O)n3C)cc1 | 4 | 6 | 10 | -23 | -6 | -3%
CC(=O)Nc1cccc(OC(=O)COc2ccc(Br)cc2)c1 | 11 | -2 | -10 | -31* | -3 | -1%
